TDP1 cell noCPT = qHTS for Inhibitors of human tyrosyl-DNA phosphodiesterase 1 (TDP1): qHTS in cells in absence of CPT | DT40 Tdp1-/- hTDP1 cells, no CPT, ATP luminescence, 48 h | Potency, µM (series often up to 46.2 µM), actives largely listed as inhibitors | 15% of 420,000 active; further: nearly all actives have a fitted effect of over 55% in size
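Cells were dispensed at 400 per well, compounds added by pin tool, plates incubated ≥48 hr at 37 °C, then CellTiter-Glo added for 30 min at room temperature before luminescence reading. Line: DT40 Tdp1-/- complemented with hTDP1; camptothecin omitted.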
HT1080 IDH1KD tx = HT-1080 IDH1 knockdown cell toxicity (counter line); 2% of 360,000 active; HT-1080 IDH1 knockdown viability, ATP luminescence, 48 h; Potency, µM (top dose mostly 46.1 µM), hits mostly cytotoxic
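% activity derives from luminescence (CellTiter-Glo), normalised to DMSO and no-cell wells. HT-1080-IDH1KD cells, 750/well, had 48 h compound exposure at 37 °C.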
TDP1 cell CPT = growth inhibition of DT40 Tdp1-/-;hTDP1 cells with camptothecin (screen for TDP1 inhibitors); 12% of 420,000 active; chicken DT40 Tdp1-/-;hTDP1 cells + 20 nM CPT, ATP luminescence, 48 h; AID 686979; Potency, µM (doses to about 46.2 µM), most hits filed as inhibitors; further: nearly all actives have a fitted effect of over 55% in size
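Cell growth measured by CellTiter-Glo luminescence after a minimum 48 h, 37 C compound exposure with 20 nM CPT in Tdp1-knockout DT40 cells stably expressing hTDP1, seeded 400/well; qHTS titration format.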
HT1080NT lethal = kills 2HG-producing HT-1080-NT fibrosarcoma cells. Potency, µM (doses to about 46.1 µM), most hits filed as cytotoxic. HT-1080-NT fibrosarcoma viability, CellTiter-Glo ATP luminescence, 48 h. 1.6% of 360,000 active. AID 686970;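 further: NT is the 2HG producing partner of a matched IDH1 knockdown line; nearly all actives have a fitted effect of over 55% in size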
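750 cells/well, RPMI + 5% FBS; 2 h settle, compound pin-transfer, 48 h at 37 degrees C. CellTiter-Glo 10 min RT, luminescence. Normalized to DMSO and media-only wells.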
IL1B secr inh = inhibitors of inflammasome signaling (IL-1 beta secretion); THP-1 LPS/ATP IL-1B secretion, AlphaLISA, 16 h; active compounds read low; 4.7% of 360,000 active; activity change, % at 57.5 µM; in the data active means activity change below about -50%; inconclusive means mostly about -30% to -49%
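THP-1 cells pretreated 1 hr with compounds (up to 57.5 uM final), then stimulated with LPS (250 ng/mL final) plus ATP (1.25 mM final); secreted IL-1B measured by AlphaLISA after 16 hr, decreased signal indicating inhibition.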
Numbers stand for hits; i = inactive; ? = inconclusive; nt = no result shown. A selection: hits, their analogues and other compounds. The true share with any hit is near 19%. Unless noted, the call rests on the fitted dose curve; in most records, active means well fitted curve in the direction sought with a large enough effect; inconclusive means small, poorly fitted or top-dose-only effect, or another doubt; inactive means no such curve, though single readings can be large; an effect the other way counts as inactive or inconclusive.

SMILES	TDP1 cell noCPT	HT1080 IDH1KD tx	TDP1 cell CPT	HT1080NT lethal	IL1B secr inh
Cc1cccc(-n2c(-c3ccc([N+](=O)[O-])cc3)nc3ccccc3c2=O)c1	8.2µM	i	?	i	i
COc1ccc(-n2c(-c3ccccc3F)nc3ccccc3c2=O)cc1	21µM	i	?	i	i
CC(C)CN1CCCC2(CCN(C(=O)c3ccncc3)CC2)C1	i	nt	i	nt	nt
COC(=O)C1=C(c2ccc(Cl)c(C(F)(F)F)c2)C[C@@H]2CC[C@H]1N2C(=O)NC1CCCCC1	21µM	?	13µM	i	-52
C[C@H](CO)N1C[C@H](C)[C@@H](CN(C)C(=O)Oc2ccc3ccccc3c2)OCc2cnnn2CCCC1=O	?	i	i	i	i
CC(=O)OC1CCC2(C)C(CCC3C4CC(N5CC5)C(C(C)=O)C4(C)CC(=O)C32)C1 (stereo not drawn)	14.6µM	i	11.6µM	i	i
C=CCn1c(O)c(/C=N/N2CCCCC2c2cccnc2)c(=O)[nH]c1=S (stereo not drawn)	?	i	i	i	i
CCCN1C[C@H](C)N([C@H](c2ccc(C(=O)N(CC)CC)cc2)c2cccc(OC)c2)C[C@H]1C	i	nt	i	nt	nt
Cc1ccc(C(=O)N[C@@H](C)CN2C3=NC[C@H](Cc4ccccc4)N3C[C@H]2Cc2ccc(O)cc2)cc1Br	16.4µM	?	14.6µM	?	i
Cc1cc(NC(=O)COC(=O)c2c(C)nn(Cc3ccccc3)c2C)no1	i	i	?	i	i
COc1ccccc1NC(=O)N(Cc1ccco1)C1CCN(C(C)=O)CC1	?	nt	i	nt	nt
CSc1ccc(CN2CCN(C(=O)Cc3ccccc3)CC2)cc1	i	i	?	i	i
CSc1ccc(CN2CCC2(C)C(=O)Nc2cccc(NS(C)(=O)=O)c2)cc1 (stereo not drawn)	23.1µM	i	18.4µM	i	i
CC(=O)Oc1c2c(c(CC=C(C)C)c3c1C(=O)C1=CC4CC5C(C)(C)OC(C/C=C(\C)C(=O)O)(C4=O)[C@]15O3)OC(C)(CCC=C(C)C)C=C2 (stereo partly drawn)	0.92µM	nt	0.82µM	nt	nt
CN1CCC2(CC1)CCN(C(=O)Oc1ccccc1)CC2	i	nt	i	nt	nt
Cc1ncc(CO)c2c1Oc1nc(-c3ccccc3Cl)nc(SCc3ccccc3F)c1C2	15µM	nt	15µM	nt	nt
Cc1cc(C)cc(C(=O)OC2C[C@H]3CC[C@@H](C2)N3C)c1 (stereo partly drawn)	19µM	nt	24µM	nt	nt
COc1ccc2c(c1OC)CN1CCc3cc4c(cc3[C@H]1C2)OCO4	13µM	i	14.6µM	i	i
O=C(COc1ccc2ccccc2c1)N1CCN(Cc2c[nH]c3ccccc23)CC1	5.2µM	?	2.1µM	i	i
O=C(Nc1ccc2nc(SCC(=O)N3CCOCC3)sc2c1)c1ccc(Cl)cc1	7.31µM	nt	?	nt	nt
NCC(CP(=O)(O)O)c1ccc(Cl)cc1 (stereo not drawn)	i	nt	i	nt	nt
O=c1[nH]c(=O)n(-c2ccc(Cl)cc2)c(O)c1C=Nc1ccc(S(=O)(=O)Nc2nccs2)cc1	i	i	i	i	i
CCCCCCCn1c(=O)c(C(=O)Nc2cnccn2)c(O)c2ccccc21	0.58µM	?	0.82µM	i	nt
Fc1ccc(Cn2nnnc2CN2CCC(n3nnc4cc(C(F)(F)F)ccc43)CC2)cc1	?	i	18µM	i	?
O=[N+]([O-])c1ccccc1CN1CC=C(c2ccc(F)cc2)CC1	?	i	23.1µM	i	i
SMILES	TDP1 cell noCPT	HT1080 IDH1KD tx	TDP1 cell CPT	HT1080NT lethal	IL1B secr inh
CN1/C(=C\C=C2C(=O)NC(=O)NC2=O)C(C)(C)c2ccccc21	i	?	?	?	i
NC(=O)Oc1ccc(Cc2ccccc2)cc1	?	nt	i	nt	nt
CCOC(=O)C1C(=O)N(C)C2(C)CC1c1cc(OC)ccc1O2 (stereo not drawn)	i	i	i	i	i
COC(=O)C1=C(c2ccc(F)cc2OCc2ccccc2)C[C@@H]2CC[C@H]1N2C(=O)NC1Cc2ccccc2C1	26µM	i	?	i	i
O=C1C=C2C=C[C@@H]3CC2(O1)[C@H]1CCCCN31	18.4µM	?	?	i	-95.9
c1ccc(CNc2c3c(nc4ccccc24)CCC3)cc1	15µM	?	?	?	-93
